In PubChem BioAssay (NCI) one finds growth data, which are given here for 14 compounds.

Molecules are shown by their SMILES. Compounds without any hit were thinned out: in the full panel of roughly 83,000, 20% have a hit.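 For each line, cells grew in 96-well plates with the test compound present at a single concentration for 48 hours.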 A number with no mark means an inactive call. Active and inactive are the calls of the source. Rule for the calls: active = growth percent below 10; inactive = the rest.

Test systems include NCI-H23 lung; NCI-H226 lung; NCI-H322M lung; HOP-62 NSCLC; NCI-H460 lung; HOP-92 NSCLC; NCI-H522 lung; A549/ATCC NSCLC; 786-0 renal; COLO 205 colon.
What all share (assay): NCI-60 one-dose screen, 48 h (100 = growth as untreated, 0 = no growth, -100 = all killed)
What all share (details): 10 µM unless noted

Regarding `CCOC(=O)[C@@H](C)C[C@H](Cc1ccccc1)NC(=O)c1csc([C@@H](C[C@H](C(C)C)N(C)C(=O)[C@@H](NC(=O)[C@H]2CCCCN2C)C(C)(C)C)OC(C)=O)n1`, the growth in the experiment with NCI-H23 lung was 24.5%; in the experiment with NCI-H226 lung, 55.2%; with NCI-H322M lung, 27.3%; in the experiment on HOP-62 NSCLC, 11.8%; in the experiment on NCI-H460 lung, 6.23% (active); in the experiment with HOP-92 NSCLC it was 28.5%. The results for the growth in the experiment on NCI-H522 lung, with A549/ATCC NSCLC and in the experiment with 786-0 renal were -40.3% (active), 10.3% and 4.58% (active), respectively.

Regarding `O=C(N/N=C/c1ccc(N(CCCl)CCCl)cc1)c1cccc2ccccc12`, the growth in the experiment with NCI-H23 lung is 85.7%; with NCI-H226 lung, 74.3%; in the experiment on NCI-H322M lung, 102%; with HOP-62 NSCLC it was 59.5%; in the experiment on NCI-H460 lung, 47%; in the experiment on HOP-92 NSCLC, 55.5%. In addition, the growth in the experiment on NCI-H522 lung is 47.9%; in the experiment on A549/ATCC NSCLC, 58.4%; in the experiment with 786-0 renal, 74.2%.

Turning to `O=C(CC1(O)C(=O)N(Cc2ccccc2)c2ccccc21)c1ccc(C(=O)NCC2CCC3(CC2)OOC2(CCCCC2)OO3)cc1` (stereo not drawn), the growth in the experiment with NCI-H23 lung was -72.2% (active); in the experiment with NCI-H226 lung, -34.8% (active); in the experiment with NCI-H322M lung it was 65.2%; with HOP-62 NSCLC, -48.2% (active); in the experiment with NCI-H460 lung, -51.4% (active); with HOP-92 NSCLC, -72% (active). Also, the growth in the experiment with NCI-H522 lung is -28% (active); in the experiment with A549/ATCC NSCLC, -53.6% (active); in the experiment on 786-0 renal it was -73.1% (active).

As to `CCC1CN1CCCCN1CC1CC` (stereo not drawn), the growth in the experiment with NCI-H23 lung is 104%; in the experiment on NCI-H226 lung, 98.3%; with NCI-H322M lung, 96.7%; with HOP-62 NSCLC, 113%; with NCI-H460 lung, 113%; in the experiment with HOP-92 NSCLC, 116%. Moreover, the growth in the experiment on NCI-H522 lung was 95.6%; in the experiment with A549/ATCC NSCLC, 104%; in the experiment on 786-0 renal, 104%; in the experiment on COLO 205 colon, 112%.

On to `CC(=O)O[C@H](C[C@H](C(C)C)N(C)C(=O)[C@@H](NC(=O)[C@H]1CCCCN1C)C(C)C)c1nc(C(=O)NC2CCC(C(=O)O)CC2)cs1` (stereo partly drawn), for which the growth was 64.8% with NCI-H23 lung; 90.6% in the experiment on NCI-H226 lung; 72.4% in the experiment with NCI-H322M lung; 47.1% in the experiment on HOP-62 NSCLC; 26.7% in the experiment on NCI-H460 lung; 38% with HOP-92 NSCLC. In addition, the growth in the experiment on NCI-H522 lung is -6.59% (active); in the experiment with A549/ATCC NSCLC, 57.8%; in the experiment with 786-0 renal it was 46%.

Regarding `CNC(=O)Oc1ccc2c(c1)OCO2`, the growth in the experiment with NCI-H23 lung was 103%; in the experiment on NCI-H226 lung, 103%; in the experiment with NCI-H322M lung it was 107%; in the experiment on HOP-62 NSCLC it was 102%; in the experiment with NCI-H460 lung, 106%; with HOP-92 NSCLC, 108%. For the same compound, the growth in the experiment with NCI-H522 lung was 103%; with A549/ATCC NSCLC it was 100%; with 786-0 renal, 107%.

With `CC(=O)OCC1O[C@@H]([S-])C(OC(C)=O)[C@H](OC(C)=O)[C@@H]1OC(C)=O.[Au+].c1ccc(CN2[CH-]N(Cc3ccccc3)C(c3ccccc3)=C2c2ccccc2)cc1`, the growth in the experiment on NCI-H23 lung was 28.5%; in the experiment with NCI-H226 lung it was 72.5%; in the experiment with NCI-H322M lung, 82.7%; in the experiment on HOP-62 NSCLC it was 92.8%; in the experiment with NCI-H460 lung it was 62%; with HOP-92 NSCLC it was -7.44% (active). For the same compound, the growth with NCI-H522 lung is -47.6% (active); with A549/ATCC NSCLC it was 76.3%; with 786-0 renal, 40.1%.

For `Nc1ccc2c(c1)oc1ccccc12`, the growth is 97.3% with NCI-H23 lung; 93.1% in the experiment on NCI-H226 lung; 102% in the experiment on NCI-H322M lung; 103% with HOP-62 NSCLC; 111% with NCI-H460 lung; 89.4% in the experiment with HOP-92 NSCLC. For the same compound, the growth is 95.9% with NCI-H522 lung, 89% in the experiment on A549/ATCC NSCLC and 95.7% in the experiment on 786-0 renal.

With `CN1C(=O)C(=Cc2cn(Cc3ccccc3)c3ccccc23)C(=O)N(C)C1=O`, the growth was 80.4% with NCI-H23 lung; -71% (active) with NCI-H226 lung; 72.3% in the experiment with NCI-H322M lung; 73.6% in the experiment on HOP-62 NSCLC; 0.11% (active) in the experiment on NCI-H460 lung; 65.1% in the experiment on HOP-92 NSCLC. Moreover, the growth is 92.6% in the experiment on NCI-H522 lung, 81.7% in the experiment with A549/ATCC NSCLC, 93.9% in the experiment on 786-0 renal and 1.43% (active) in the experiment with COLO 205 colon.

As to `O=C(Nc1ccc(O)cc1)C(Cl)(Cl)Cl`, the growth in the experiment on NCI-H23 lung was 101%; in the experiment with NCI-H226 lung it was 101%; with NCI-H322M lung it was 102%; in the experiment with HOP-62 NSCLC, 104%; in the experiment on NCI-H460 lung, 105%; in the experiment on HOP-92 NSCLC, 105%. Besides, the growth in the experiment on NCI-H522 lung is 91.2%; in the experiment with A549/ATCC NSCLC, 98.4%; in the experiment with 786-0 renal, 95.2%.

Turning to `O=[N+]([O-])/C=C\c1ccc(Cl)c(Cl)c1`, the growth in the experiment on NCI-H23 lung was 77%; in the experiment with NCI-H226 lung, 73.8%; in the experiment on NCI-H322M lung it was 105%; in the experiment with HOP-62 NSCLC, 95.6%; in the experiment with NCI-H460 lung, 67.2%; in the experiment on HOP-92 NSCLC, 59.2%. For the same compound, the growth in the experiment with NCI-H522 lung was 74%; in the experiment with A549/ATCC NSCLC it was 57.5%; in the experiment on 786-0 renal, 74%.

For `O=C1N[C@@H]2[C@@H](O)[C@@H](O)[C@H](O)C[C@H]2c2cc3c(c(O)c21)OCO3`, the growth is -14.9% (active) in the experiment on NCI-H23 lung; -38.3% (active) in the experiment on NCI-H226 lung; -14.7% (active) in the experiment on NCI-H322M lung; -18.9% (active) in the experiment on HOP-62 NSCLC; -15.1% (active) in the experiment with NCI-H460 lung; -19% (active) in the experiment with HOP-92 NSCLC. In addition, the growth is -32.6% (active) with NCI-H522 lung, -8.4% (active) in the experiment with A549/ATCC NSCLC and -10.8% (active) with 786-0 renal.

On to `Clc1ccc(COC(Cn2ccnc2)c2ccc(Cl)cc2Cl)cc1` (stereo not drawn), for which the growth with NCI-H23 lung is 54.2%; in the experiment on NCI-H226 lung it was 70.2%; in the experiment with NCI-H322M lung it was 84.9%; with HOP-62 NSCLC, 75.1%; in the experiment on NCI-H460 lung, 33.2%; with HOP-92 NSCLC, 26%. Also, the growth in the experiment with NCI-H522 lung is 36.4%; in the experiment on A549/ATCC NSCLC, 51.7%; with 786-0 renal, 68.5%.

For the compound `Cc1cc(C)c(CBr)c(C)c1`, the growth with NCI-H23 lung was 100%; in the experiment with NCI-H226 lung, 92.8%; with NCI-H322M lung, 92.4%; in the experiment with HOP-62 NSCLC it was 104%; in the experiment on NCI-H460 lung, 109%; with HOP-92 NSCLC, 87.5%. The figures for the growth in the experiment on NCI-H522 lung, in the experiment with A549/ATCC NSCLC and in the experiment with 786-0 renal were 90.2%, 95.1% and 99.2%, respectively.
